A selection: hits, their analogues and other compounds. The true share with any hit is near 3.4%.
GPR151 ag: activates the human receptor GPR151 | Q8TDV0 | PathHunter beta-arrestin GPR151 cells, luminescence | activation, % at 11.2 µM | 650,000 compounds, 1% hits; in the data active = activation above about 4.9%
Target sequence (Q8TDV0 whole entry, looked up): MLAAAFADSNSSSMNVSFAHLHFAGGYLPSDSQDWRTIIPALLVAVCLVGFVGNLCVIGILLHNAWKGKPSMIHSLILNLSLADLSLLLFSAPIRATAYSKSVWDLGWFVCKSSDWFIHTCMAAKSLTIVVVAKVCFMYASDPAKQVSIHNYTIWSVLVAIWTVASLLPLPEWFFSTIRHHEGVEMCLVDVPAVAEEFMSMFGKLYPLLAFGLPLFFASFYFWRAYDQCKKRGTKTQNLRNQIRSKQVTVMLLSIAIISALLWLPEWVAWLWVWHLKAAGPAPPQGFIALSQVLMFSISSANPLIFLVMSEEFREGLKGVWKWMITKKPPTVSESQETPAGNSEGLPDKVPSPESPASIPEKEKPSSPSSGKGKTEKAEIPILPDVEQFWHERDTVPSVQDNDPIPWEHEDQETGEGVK
TEAD-YAP inh: TEAD-YAP interaction inhibition | HEK-TIYL cells, TEAD-Gal4/YAP UAS-luciferase luminescence | 640,000 compounds, 1.4% hits | inhibition, % at 9.12 µM | AID 1259422; in the data active = inhibition above about 32%
MITF inh: blocks human microphthalmia-associated transcription factor; inhibition, % at 2.6 µM; AlphaScreen MITF homodimerization, bead proximity signal; 650,000 compounds, 0.91% hits; AID 1259374; O75030; in the data active = inhibition above about 50%
FBW7 act: human FBW7 E3 ligase activation, primary screen; normalized activity (activation), % at 26.1 µM; AID 1259310; 650,000 compounds, 0.13% hits; Q969H0; AlphaScreen FBW7–phospho-cyclin E peptide binding, activator screen; in the data active = normalized activity above about 1.9%;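 also: purified mutant Fbw7 with reduced substrate affinity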
Of the large screens only hits and unclear results are named; the others gave an inactive call.

COC(=O)c1ccc(-c2ccc(/C=C(\C#N)c3nc(N)c(C#N)c(N)c3C#N)o2)cc1	FBW7 act 4.7
N#Cc1ccc(OCC(=O)N2C(=O)c3ccccc3S2(=O)=O)cc1	none
Cc1cc(/C=C(/C#N)c2nc3ccccc3[nH]2)c(C)n1-c1cccnc1	TEAD-YAP inh 59
COc1ccc(C(=O)NCCc2ccc(N(C)C)cc2)cc1	none
O=C(O)C1CCN(c2nc(-c3ccc([N+](=O)[O-])cc3)cs2)CC1	none
CC(=O)Nc1cccc(Oc2ccc3c(c2)C(=O)N(c2cccc(Cl)c2)C3=O)c1	TEAD-YAP inh 80
CCOc1ccc(Nc2nc(N)c(C(=O)c3cccc(OC)c3)s2)cc1	TEAD-YAP inh 61
COc1ccc(CCNc2nc(Nc3ccncc3)nc3c2ncn3-c2ccsc2)cc1	TEAD-YAP inh 42.5
COc1cc(C(=O)Nc2sc3c(c2C#N)CCC(C)C3)c(Br)c(OC)c1OC (configuration not stated)	TEAD-YAP inh 34
Cc1c(Cl)cccc1-n1c(SCC(=O)c2ccc(Cl)cc2)nc2[nH]ncc2c1=O	none
COCC(C)NC(=O)c1cc(-c2cccc(OC)c2)on1 (configuration not stated)	FBW7 act 1.9
Clc1ccc(Cl)c(OCCCCN2CCNCC2)c1	none
Fc1ccc(CNc2ncnc3ccccc23)cc1	TEAD-YAP inh 55
O=C(Nc1cccc(F)c1)N1CCC(O)(c2cccnc2)CC1	none
CCOc1ccccc1-c1cc(C(=O)N/N=C(\C)c2cccs2)[nH]n1	TEAD-YAP inh 48.7
COCCN(Cc1ccsc1)C(=O)NCCCc1ccccc1	none
CC(C)n1cnc2c(NCc3nc4ccccc4[nH]3)nc(N3CCCC3CO)nc21 (configuration not stated)	TEAD-YAP inh 72
CC(=O)Nc1cccc(-c2cnn3c(N4CCCCC4CCO)ccnc23)c1 (configuration not stated)	none
FC(F)(F)c1ccc(CN2CCc3nnc(C4CCCO4)n3CC2)cc1 (configuration not stated)	none
O=C(CN1CC(=O)N2CCCC2C1=O)NCCc1ccccc1 (configuration not stated)	none
Cc1ccc2oc(-c3ccc(N)cc3O)nc2c1	TEAD-YAP inh 41.3
CCN1/C(=C/c2ccc3ccccc3[n+]2CC)C=Cc2ccccc21	TEAD-YAP inh 88
C=CCN1CCN(C(c2ccc(Cl)cc2)c2nnnn2C(C)(C)C)CC1 (configuration not stated)	none
COc1ccc(/C=C2\C(=O)ON=C2C)cc1O	MITF inh 52
Cc1nc(C(C)NC(=O)c2cc(COc3ccc(F)cc3F)on2)cs1 (configuration not stated)	FBW7 act 2.0
COc1ccccc1-c1ccc(=O)n(CC(=O)NCc2ccccc2)n1	none
O=C(N/N=C/c1cc(Br)ccc1O)c1cccs1	TEAD-YAP inh 40
Cc1nc(CCNC(=O)Cn2nnnc2CN(C)C(C)C)nc2c1CCC2	none
CCN(CC)C(=O)C1CCCN(c2nc(Nc3ccc(NC(C)=O)cc3)c3ncn(C(C)C)c3n2)C1 (configuration not stated)	TEAD-YAP inh 46
COc1cccc(/C=N/NC(=O)c2ccccc2O)c1O	TEAD-YAP inh 77
CC(C)CC[n+]1ccccc1/C=C/c1ccc(N(C)C)cc1	TEAD-YAP inh 91
CN1C(=O)S/C(=C\C=C\c2ccco2)C1=O	none
CCOc1cc(CNCCO)ccc1OCc1ccccc1	none
CCC(c1nnnn1CCOC)N(Cc1cc2ccc(OC)cc2[nH]c1=O)C1CCCC1 (configuration not stated)	TEAD-YAP inh 58.1
Cc1ccc(CCC(=O)N2CCCCC2c2nc3ccccc3[nH]2)o1 (configuration not stated)	none
O=C(/C=C/Nc1cccc(O)c1)c1ccc(Cl)cc1	TEAD-YAP inh 96.8
O=C1c2cccc(N3CCCC(C(=O)N4CCC[C@H]4CO)C3)c2C(=O)N1C1CCCC1 (some centres not stated)	none
Cc1ncn(-c2ccc(Nc3ncc4cccc(-n5ccnc5)c4n3)cc2)n1	TEAD-YAP inh 38, FBW7 act 5.7
COc1ccc(-c2cc(N3CCN(C/C=C/c4ccccc4)CC3)ncn2)cc1	TEAD-YAP inh 35.3
Cc1cc(C)nc(Nc2ccc(C)c([N+](=O)[O-])c2)n1	none
N#Cc1ccc(OCC(=O)OCC(=O)NCc2ccco2)cc1	none
COc1ccc(OC)c(CN2CCCC(C(=O)NN)C2)c1 (configuration not stated)	none
Cc1ccc(-c2ncn(-c3ccc(Nc4cc(Nc5ccccc5C(N)=O)c(C)cn4)cc3)n2)cn1	TEAD-YAP inh 38
COc1cccc(CN2CCN(C(=O)c3cc(OC)cc(OC)c3)CC2)c1	none
CCOC(=O)c1ccccc1NC(=O)CN(c1ccc(OC)c(Cl)c1)S(C)(=O)=O	none
COc1cccc(CC2(CO)CCCN(Cc3c(C)nc4sccn34)C2)c1 (configuration not stated)	TEAD-YAP inh 41
COc1ccc(C2c3cccn3CCN2S(=O)(=O)c2cccs2)cc1 (configuration not stated)	none
C/C(=N/Nc1nc2c(c(=O)n(C)c(=O)n2C)n1Cc1ccccc1)c1ccc(O)cc1	none
CC(C)CCCC(C)Nc1ncnc2sccc12 (configuration not stated)	TEAD-YAP inh 48
CCc1cccc(NC(=O)c2noc3c2COc2ccccc2-3)c1	none
COc1ccc(CNC(=O)C(=O)N/N=C/c2cccc(OC)c2O)cc1	MITF inh 53
OCCN1CCN(C(c2ccccn2)c2ccc3cccnc3c2O)CC1 (configuration not stated)	MITF inh 93
CNC(=O)c1cc2cc(Cc3ccccc3)cc([N+](=O)[O-])c2oc1=O	none
Cc1nnc(N/N=C/c2cc(Br)ccc2O)[nH]c1=O	TEAD-YAP inh 90.4, MITF inh 114.4
CCCCCCC1(O)C(C)C(c2ccc(N(C)C)cc2)NC(c2ccc(N(C)C)cc2)C1C (configuration not stated)	MITF inh 60.7
O=C1CCCN1CCCNc1nc(N2CCCC2CO)nc2c1ncn2-c1ccsc1 (configuration not stated)	TEAD-YAP inh 42
O=C(Nc1nnc(-c2ccc(F)cc2)o1)c1cccc(C(F)(F)F)c1	TEAD-YAP inh 69
CN(C)c1ccc(C2N=C(c3ccccc3)NO2)cc1 (configuration not stated)	TEAD-YAP inh 35
Cc1ccccc1NC1=C(Cl)C(=O)OC1OC(=O)c1ccccc1 (configuration not stated)	none
CSCCOC(=O)c1[nH]c2c(c1C)C(=O)CC(c1ccccc1)C2 (configuration not stated)	TEAD-YAP inh 45
COc1cc(C)c(/C=C2/NC(=O)NC2=O)cc1C(C)C	TEAD-YAP inh 44
Nc1c(S(=O)(=O)O)cc(Nc2ccc(Nc3nc(Cl)nc(Nc4ccc(S(=O)(=O)O)cc4)n3)c(S(=O)(=O)O)c2)c2c1C(=O)c1ccccc1C2=O	MITF inh 61
COc1ccc(-c2csc(NC(=O)c3ccc(S(=O)(=O)N4CC(C)OC(C)C4)cc3)n2)c(OC)c1 (configuration not stated)	TEAD-YAP inh 32
Cc1ccccc1-n1c(SCC(=O)N2CC(C)CC(C)C2)nc2n[nH]c(C)c2c1=N (configuration not stated)	none
Cc1ccc(S(=O)(=O)Nc2nc(C)cs2)cc1	none
CCCOC(=O)c1cccc(NC(=O)COc2ccc(C)cc2Br)c1	TEAD-YAP inh 92
Cc1c(C(=O)OCC2CCCO2)[nH]c2c1C(=O)CC(c1ccco1)C2 (configuration not stated)	TEAD-YAP inh 52
Nc1nonc1-c1noc(-c2ccccc2F)n1	none
CCOCc1cc(CN2CCOCC2)c(O)c2ncccc12	MITF inh 86
COc1cc(C(=O)/C=C/Nc2ccc(I)cc2)cc(OC)c1OC	TEAD-YAP inh 36
COc1cccc(/C=N/Nc2ccc(S(=O)(=O)O)cc2)c1O	none
Oc1c(C(c2ccccn2)N2CCN(c3ccc(F)cc3)CC2)cc(Cl)c2cccnc12 (configuration not stated)	none
OCC1CCN(C2CCCN(Cc3ccc4nsnc4c3)C2)CC1 (configuration not stated)	none
CCN(C(=O)Cn1nc(Cc2ccncc2)c2ccccc2c1=O)c1ccccc1C	none
